MCF10A rerep: inducers of DNA re-replication in MCF 10A breast cells | 350,000 compounds, 2.9% hits | Potency, µM (series often up to 46.1 µM), for inactives: top-dose activity, positive = re-replication, most hits filed as activators | MCF 10A DNA re-replication, Hoechst nuclear intensity, 48 h | AID 624296; further: potency means the concentration at half of the fitted maximal effect; % of control where 0% means no effect; nearly all actives have a fitted effect of over 50% in size
SW480 rereplic: DNA re-replication induction in SW480 cells; Potency, µM (titrated, usually from 46.1 µM), for inactives: at the highest dose re-replication activation, hits mostly activators; SW480 DNA re-replication, Hoechst DNA content imaging, 48 h; 340,000 compounds, 1.8% hits; further: potency means the concentration at half of the fitted maximal effect; % of control where 0% means no effect; nearly all actives have a fitted effect of over 55% in size
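250 cells/well; 23 nL cpd via pin tool; 48 hr, 37 C, 5% CO2; Hoechst 40 min; imager read of total nuclear intensity, ex 405/em 500-530 nm.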
KB-V1 MDR tox: kills drug-selected multidrug resistant KB-V1 cells; KB-V1 MDR cells viability, CellTiter-Glo, 72 h; 400,000 compounds, 3.4% hits; AID 1347076; Potency, µM (titrated, usually from 46.1 µM), most hits filed as cytotoxic; further: potency means the concentration at half of the fitted maximal effect; on the % scale 0 is the no-effect control and ±100 the full control effect; nearly all actives have a fitted effect of over 60% in size
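Cells of the MDR subline KB-V1 are plated, dosed with compound at multiple concentrations, and incubated 72 h at 37 degrees C; CellTiter-Glo is then added and luminescence read after 10 min.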
DRD3 agonist: activates the human D3 dopamine receptor; AID 652048; D3R DiscoveRx beta-arrestin cells, luminescence, 90 min; 410,000 compounds, 0.58% hits; max activation, %; in the data active means max activation above about 30%; further: 0% is about no effect
Target sequence (P35462 whole entry, looked up): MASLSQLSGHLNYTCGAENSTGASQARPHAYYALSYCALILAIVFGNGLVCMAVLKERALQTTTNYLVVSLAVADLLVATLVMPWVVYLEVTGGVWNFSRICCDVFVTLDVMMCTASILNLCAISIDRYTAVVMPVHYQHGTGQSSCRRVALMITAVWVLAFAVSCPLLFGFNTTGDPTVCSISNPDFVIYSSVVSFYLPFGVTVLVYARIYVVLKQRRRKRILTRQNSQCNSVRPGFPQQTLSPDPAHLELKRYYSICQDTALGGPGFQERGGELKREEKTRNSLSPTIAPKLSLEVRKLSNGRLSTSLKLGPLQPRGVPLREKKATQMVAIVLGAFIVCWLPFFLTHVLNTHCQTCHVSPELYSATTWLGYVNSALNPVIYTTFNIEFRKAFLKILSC
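Agonist-mode cell screen: cells plated at 1500/well and incubated overnight at 37 °C, then exposed to library compounds for 90 min at 37 °C. Detection reagent was added for 30–60 min at room temperature, and luminescence was read.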
KB-3-1 cytotox: kills parental KB-3-1 adenocarcinoma cells | 400,000 compounds, 1.4% hits | Potency, µM (titrated, usually from 46.1 µM), hits mostly cytotoxic | KB-3-1 viability, CellTiter-Glo ATP luminescence, 72 h; further: potency means the concentration at half of the fitted maximal effect; on the % scale 0 is the no-effect control and ±100 the full control effect; nearly all actives have a fitted effect of over 60% in size
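Multi-concentration cytotoxicity screen in KB-3-1 cells grown in DMEM lacking phenol red with 10% FBS. After 72 h at 37 °C with compound, ATP-dependent luminescence was recorded.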
D3 antag: D3 dopamine receptor (human) antagonism; 360,000 compounds, 2.5% hits; D3R cells, DiscoveRx beta-arrestin luminescence, antagonist mode; active compounds read low; P35462; max response, negative = inhibition, %; in the data active means max response below about -50%; inconclusive means no clear call, values can overlap the other calls; further: on the % scale 0 is the no-effect control and ±100 the full control effect
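Cells expressing the human receptor were seeded at 1500 cells/well, incubated overnight at 37 degrees C in 5% CO2, then exposed to library compounds with dopamine controls for 90 minutes at 37 degrees C before luminescent detection.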
The depositor's hits bear a star; [ ] = remark or other dose. Hits are enriched below; roughly 8.9% of the tested compounds scored in any of these assays. Unless noted, the call rests on the fitted dose curve; in most records, active means well fitted curve in the direction sought with a large enough effect; inconclusive means small, poorly fitted or top-dose-only effect, or another doubt; inactive means no such curve, though single readings can be large; an effect the other way counts as inactive or inconclusive.

Results for O=C(NC1CCCCC1)C(c1ccco1)N(Cc1cccs1)C(=O)Cn1nnc2ccccc21 (centres undefined) ?
MCF10A rerep: -5.5%; SW480 rereplic: 1.4%; KB-V1 MDR tox: 5.17µM*; DRD3 agonist: -11.5; KB-3-1 cytotox: inactive; D3 antag: -20.0

Results for CC1CCN(C(=O)Nc2ccc3nc(-c4ccco4)c(-c4ccco4)nc3c2)CC1 ?
KB-V1 MDR tox: inconclusive; KB-3-1 cytotox: inactive

How did Cc1ccc2nc(Cl)c3nnnn3c2c1 do in these assays?
MCF10A rerep: 2.59µM*; SW480 rereplic: 1.84µM*; KB-V1 MDR tox: inconclusive; DRD3 agonist: -6.4; KB-3-1 cytotox: inconclusive; D3 antag: -108.7*

How did CC(c1ccccc1)N(CCC(c1ccccc1)C1CCOC(C)(C)C1)C(=O)c1ccco1 (centres undefined) do in these assays?
MCF10A rerep: 16.4µM*; SW480 rereplic: -2.1%; KB-V1 MDR tox: 9.2µM*; DRD3 agonist: -4.2; KB-3-1 cytotox: inactive; D3 antag: 25.4

What do the screens show for `O=C(Cn1nc2ccccc2n1)N/N=C/c1cc(Cl)cc([N+](=O)[O-])c1O`?
MCF10A rerep: inconclusive; SW480 rereplic: 11.6µM*; KB-V1 MDR tox: inactive; DRD3 agonist: -15.7; KB-3-1 cytotox: inconclusive; D3 antag: -82.9*

How did COc1ccc(C2=CC3=C(Br)C(=O)C(C)(OC(=O)c4ccco4)C(=O)C3=CO2)cc1 (centres undefined) do in these assays?
MCF10A rerep: -15.8%; SW480 rereplic: -3.2%; KB-V1 MDR tox: inactive; DRD3 agonist: 4.3; KB-3-1 cytotox: inactive; D3 antag: 1.8

Results for COc1ccc(NC(=O)Cn2c(=O)n(CC3CCCO3)c(=O)c3ccccc32)cc1 (centres undefined) ?
KB-V1 MDR tox: inactive; DRD3 agonist: 9.8; KB-3-1 cytotox: inactive

Results for Cc1ccc(-n2ncc(C(=O)NCc3cccs3)c2C2CCN(C(=O)OC(C)(C)C)CC2)cc1C ?
KB-V1 MDR tox: inactive; DRD3 agonist: -13.2; KB-3-1 cytotox: inactive

What do the screens show for `O=C(NCCCN1CCN(c2ccccc2F)CC1)C1CCN(S(=O)(=O)c2cccs2)CC1`?
MCF10A rerep: -1.7%; SW480 rereplic: 2.2%; KB-V1 MDR tox: inactive; DRD3 agonist: 0.0; KB-3-1 cytotox: inactive; D3 antag: inconclusive

What do the screens show for `CCOc1ccc2[nH]c3c(NCCC(C)C)ncnc3c2c1`?
MCF10A rerep: 11.6µM*; SW480 rereplic: inconclusive; KB-V1 MDR tox: inactive; DRD3 agonist: -4.0; KB-3-1 cytotox: inconclusive; D3 antag: -0.9

What do the screens show for `COc1ccc(-c2nc(S(=O)(=O)c3ccccc3)c(N3CCOCC3)o2)cc1`?
MCF10A rerep: -4.0%; SW480 rereplic: -15.4%; KB-V1 MDR tox: inactive; DRD3 agonist: 25.2; KB-3-1 cytotox: inactive; D3 antag: 5.3

Results for CC(=O)N1CC(C(=O)Nc2ccc3c(c2)OCO3)Oc2ccccc21 (centres undefined) ?
MCF10A rerep: 6.7%; SW480 rereplic: -0.8%; KB-V1 MDR tox: 20.6µM*; DRD3 agonist: 1.7; KB-3-1 cytotox: inactive; D3 antag: 5.6

What do the screens show for `O=C(Nc1cnc2ccccc2c1)N1CCOCC1`?
MCF10A rerep: -5.3%; SW480 rereplic: -1.3%[9.22 µM]; KB-V1 MDR tox: inactive; DRD3 agonist: -4.5; KB-3-1 cytotox: inconclusive; D3 antag: -66.7*

What do the screens show for `COc1cc(C(=S)N2CCOCC2)ccc1OC(=O)c1ccccc1C`?
MCF10A rerep: 5.6%; SW480 rereplic: 18.4µM*; KB-V1 MDR tox: inactive; DRD3 agonist: 1.4; KB-3-1 cytotox: inactive; D3 antag: -13.9

How did Cc1cccc2c(C(O)c3c[nH]c4c(C)cccc34)c[nH]c12 do in these assays?
KB-V1 MDR tox: inactive; KB-3-1 cytotox: inactive

What do the screens show for `O=C1CC(N2CCCCCC2)C(=O)N1c1ccc2c(c1)OCO2` (centres undefined)?
MCF10A rerep: 14.6µM*; SW480 rereplic: -0.6%; KB-V1 MDR tox: inactive; DRD3 agonist: 1.4; KB-3-1 cytotox: inactive; D3 antag: 6.4

How did Cc1ccccc1C(=O)N1CCN(c2ccccn2)CC1 do in these assays?
MCF10A rerep: -1.4%; SW480 rereplic: 0.8%; KB-V1 MDR tox: inactive; DRD3 agonist: -0.4; KB-3-1 cytotox: inactive; D3 antag: 15.3

How did Cc1cccc(-c2nc3c4ccccc4n(CC(=O)Nc4cccc(F)c4)c(=O)n3n2)c1 do in these assays?
KB-V1 MDR tox: inconclusive; DRD3 agonist: -5.8; KB-3-1 cytotox: inactive

What do the screens show for `Cc1ccc2nc(-c3ccccc3)cc(C(=O)NNC(=O)c3csc(N4CCOCC4)n3)c2c1`?
MCF10A rerep: 17.0%; SW480 rereplic: -2.5%; KB-V1 MDR tox: 20.6µM*; DRD3 agonist: 11.7; KB-3-1 cytotox: inactive; D3 antag: 19.0

How did Cn1c(=O)c2c(nc(NCc3ccc4c(c3)OCO4)n2Cc2ccccc2)n(C)c1=O do in these assays?
MCF10A rerep: inconclusive; SW480 rereplic: inconclusive; KB-V1 MDR tox: inactive; DRD3 agonist: -2.2; KB-3-1 cytotox: 23.1µM*; D3 antag: -1.2

Results for O=C(c1ccccc1Cl)n1nc(-c2ccco2)nc1NCc1cccs1 ?
KB-V1 MDR tox: inactive; DRD3 agonist: 6.1; KB-3-1 cytotox: inactive

What do the screens show for `Cc1n[nH]c(C)c1CCCOc1ccccc1`?
MCF10A rerep: -16.7%; SW480 rereplic: -1.8%; KB-V1 MDR tox: inactive; DRD3 agonist: 1.7; KB-3-1 cytotox: inactive; D3 antag: 4.9

Results for COc1ccc(/C=N/c2oc(-c3ccccc3)cc2C#N)cc1OC ?
MCF10A rerep: 0.7%; SW480 rereplic: -4.3%; KB-V1 MDR tox: inactive; DRD3 agonist: -4.0; KB-3-1 cytotox: inactive; D3 antag: -52.4*

Results for COC(=O)C1NN=C(C(=O)c2ccccc2)C1c1ccccc1 (centres undefined) ?
MCF10A rerep: -70.5%; SW480 rereplic: -151.2%; KB-V1 MDR tox: 14.6µM*; DRD3 agonist: -1.9; KB-3-1 cytotox: inactive; D3 antag: inconclusive

What do the screens show for `COc1ccccc1CNC(=O)C1CCN(S(=O)(=O)c2c(C)noc2/C=C/c2cccs2)CC1`?
DRD3 agonist: -13.4

What do the screens show for `COC(=O)N/N=C/c1cc(N=Nc2ccccc2)ccc1O`?
MCF10A rerep: 11.9%; SW480 rereplic: -1.1%; KB-V1 MDR tox: inactive; DRD3 agonist: -26.6; KB-3-1 cytotox: inactive; D3 antag: -63.5*

How did COc1ccc(-c2cc(C(F)F)n3ncc(C(=O)Nc4cc(OC)ccc4OC)c3n2)cc1 do in these assays?
KB-V1 MDR tox: inactive; DRD3 agonist: 2.6; KB-3-1 cytotox: inactive

What do the screens show for `CCCC1C(=O)Nc2ccccc2N1C(=O)c1cccc(C)c1` (centres undefined)?
MCF10A rerep: 6.0%; SW480 rereplic: 0.6%; KB-V1 MDR tox: inconclusive; DRD3 agonist: -10.5; KB-3-1 cytotox: inconclusive; D3 antag: -13.9

What do the screens show for `COc1ccccc1CNC(=O)CCc1c(C)nn(-c2ccc(N3CCOCC3)nn2)c1C`?
KB-V1 MDR tox: inactive; DRD3 agonist: 7.4; KB-3-1 cytotox: inactive
